Consider 107 sequences from PubChem BioAssay AID1508600 (Functional Genomics Laboratory (NCATS/FGL), 2020).

Hit rate of the full screen: of about 53,000 sequences, about 3,700 (7%) were called active.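 The calls were made as follows: active = gene knockdowns whose robust z-score for IL-1 alpha signal is at least 2 or at most -2, so actives lie on both sides; inactive = the rest.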 The entries come from a sample that favours actives as a whole.

The test is described as follows: Components of the Cytosolic LPS Sensing Pathway: Gene Identification via Genome-wide siRNA Screen.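 Also: robust z of the log signal after scaling to non-targeting control siRNA wells of the plate.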 Conditions: RAW264.7 macrophages, IL-1a HTRF, actives lie on both sides, screened at 100 nM (by protocol), cells primed 5 h with Pam3CSK4 first. In outline:
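RAW264.7; siRNA 100 nM final, RNAiMAX, 48h 37 degrees C; Pam3CSK4 5 h; LipidA + TransIT-TKO 24 h; IL-1a HTRF; CellTiter-Glo viability; robust z vs negative-control median.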
Background: TR-FRET usually uses a lanthanide donor and a delayed reading to cut background.
For GCCAGAACCUGACUUAUAUTT against Mia2, the z-score is -0.0793 (inactive).
With GCUGAGACAUGUGGAGUAUTT against 4931429L15Rik, the z-score is 0.426 (inactive).
With GGUGAACGAUGUCAAUAAGTT against Pdxk, the z-score was -0.318 (inactive).
Regarding GGAGCUUUUAAGAAUGUGGTT against Ireb2, the z-score is -1.57 (inactive).
As for GGUUCUGGACUUCAUCCUCTT against Ocstamp, the z-score was 1.42 (inactive).
For GCAUUCAAUCUGCAGAGGGTT against Olfr888, the z-score was -2.48 (active).
Consider CGCUGCAUUAAAGACUAAATT against Kcnj10, for which the z-score was 0.414 (inactive).
Turning to GGAUUUGAGCGAUAUGAGCTT against Tex12, the z-score is -3.29 (active).
Take UAGCCACUCAUCAUUCUAATT against Gm10319: the z-score is 0.964 (inactive).
GGCAAGGACUCCAAGGACATT against Wdr45: the z-score is -1.31 (inactive).
In the case of GCGUUUCACGUACCUUCCUTT against Nfatc1 it was 1.22 (inactive).
On to CCUUCAUUGUGAUUGACAUTT against Ptpn11, for which the z-score is -0.55 (inactive).
Regarding GGAGCACUUUAAGUUAUACTT against Rnf225, the z-score was 1.73 (inactive).
As for GGGCGAAAACCAUUCAAAUTT against Zfp112, the z-score was 3.38 (active).
The same measure for GCCAGGAGUCCUUUAGGAATT against Tmem159: -0.184 (inactive).
Turning to GGGACCUCCAUCGUAUUUGTT against Slc29a4, the z-score was 0.71 (inactive).
Turning to GCGUCAAAAUUAUCCGAAATT against Trnau1ap, the z-score is 0.124 (inactive).
With GGCCAACCUACUUUUCUGGTT against Mgll, the z-score was -1.18 (inactive).
With GCAUAUUGUGCGACUUUUCTT against Utp15, the z-score is -2.16 (active).
Take GGUUUUACAUUCUGUGUUUTT against Spata9: the z-score is -0.898 (inactive).
For GGGAUGUGUACCGUUACAUTT against 1700010I14Rik, the z-score was 0.155 (inactive).
As to CCAUGCAGCAAAUCGAGUUTT against Klk1b5, the z-score was 0.912 (inactive).
As to GGAAGUAUGUGUUUCUCAGTT against Prr9, the z-score is -2.41 (active).
With GGCUUUUCAGACCAAGCUUTT against 3830406C13Rik, the z-score was 0.322 (inactive).
On to GCUUAGAAUCUCUGGACAATT against Rnf168, for which the z-score is 3.21 (active).
As to GGAGUUUGGUAAAAUUGACTT against Dhrs7, the z-score was -1.7 (inactive).
GCAGAGAGGAUAACUGACCTT against Slc25a44: the z-score is -0.723 (inactive).
The same measure for CGAGAAUACCAAACUCGUGTT against Usp17ld: -0.255 (inactive); for GCAUAAUAGCGCAAGCUACTT against Ifi47: 0.0047 (inactive).
As to CCAUGACACUCAUUCCCAGTT against Tbc1d7, the z-score was -2.64 (active).
Regarding GGAAGAGAAGAAGGAACUUTT against Ada, the z-score was -1.51 (inactive).
GGAAAUGAAGACAUACCUGTT against Olfr175: the z-score was 0.741 (inactive).
In the case of GGGUGCAUUUGAGAAGAUCTT against Casd1 it was 4.11 (active); in that of GGAGAAGAGAUCCCUGAACTT against Neurod2, -0.491 (inactive); in that of CCAAUCACCAGAGACUAACTT against Slain1, 2.81 (active).
With GCUACCUGCGACAAGAAAUTT against Defb23, the z-score was -0.79 (inactive).
On to GGUUCAGCCAGAAUUUUCGTT against Lefty2, for which the z-score is 0.876 (inactive).
CCGACAAACGCAAGGUGAUTT against Rtl8c: the z-score is -0.382 (inactive).
The same measure for CGUGUUGGAGUACAAUGAGTT against Imp3: -0.927 (inactive); for GGGUAAAAGGCUUUUUUGUTT against St8sia6: -0.699 (inactive); for CCGAAAAGUGUGGCGAGAATT against Arid3c: -0.285 (inactive).
Turning to GCAUGUUCGUGGAAGUACUTT against Got1l1, the z-score was 0.0202 (inactive).
For the sequence GGAAGACCUUGAAUUCCAGTT against Tspan31, the z-score was 2.87 (active).
The same measure for GCUCAUGGACCAACCUAUGTT against Olfr1180: 0.501 (inactive); for CGGUUUACAUUCCUGACUUTT against Plekho2: 1.42 (inactive); for GAAGCCUAAUCCCUUAAUCTT against Oas1g: 1.07 (inactive).
In the case of GGCAUUCUGUGAGACACAATT against Exosc10 it was 0.389 (inactive); in that of GCGCACAACAGACUUCUAUTT against Epm2a, 0.0628 (inactive).
For GCAGCUUCAAGAGAGCCAUTT against Rhbdl1, the z-score was -0.604 (inactive).
As to CCUUCUCCUCGUGCAAGUATT against Cort, the z-score is 2.05 (active).
CGAAGUUCCUGGAAAAUAUTT against Tbc1d7: the z-score was -0.924 (inactive).
As for GGUUUAAGAAUGAAGUGGATT against Mtmr3, the z-score is -1.18 (inactive).
For the sequence CCAAGUUAGUCUGCGUAUUTT against Zfp979, the z-score was -0.52 (inactive).
In the case of GGUCUACGUAGAGGAGCUGTT against Mrpl28 it was 1.04 (inactive); in that of “GGCUGCCAAGAAAAUCUAUTT against Rab14”, 0.363 (inactive); in that of GUCCUCUUCUGGUUCUCAGTT against Vmn1r52, 0.246 (inactive).
Consider GCGUAAAUCUCCACACUACTT against Vmn1r54, for which the z-score was -1.57 (inactive).
The same measure for GGACUCAAGAGAAAUUCAATT against Nod2: 2.19 (active); for GCUCAUAAAACUCCAAAAGTT against Mob4: -0.713 (inactive).
Consider GCUAAUGACACCACUUUUGTT against Aldh9a1, for which the z-score is -0.379 (inactive).
On to GGAGACUAUCCUCAUUAUUTT against Smarca4, for which the z-score is 0.36 (inactive).
In the case of CCAGAUGACAAUGAGUCAGTT against Ss18 it was -0.197 (inactive).
In the case of GGAGAUUUUCCAGAGGCUGTT against Josd1 it was -2.24 (active).
For the sequence GGAAGAAUCUGAUUCGUAATT against Snapc5, the z-score is -1.28 (inactive).
Regarding CCCUGUACCUAGCUCAAGATT against Ecel1, the z-score is -0.693 (inactive).
For CCAACUAAGUGAAAUUCCATT against Aspn, the z-score was -1.26 (inactive).
Turning to GGAGAAGAGAAUAGAAGAATT against Ren1, the z-score is -0.0528 (inactive).
For “GCGAACUCCUCUUUAGGCATT against Chrng”, the z-score was -0.594 (inactive).
For the sequence GGAAAAGAGAAGAAGGCACTT against Taf6, the z-score was 0.654 (inactive).
The same measure for GGAUUCAGCAAAUGCUUCCTT against Rcor3: 2.31 (active); for CCCAUUGAACAGGAUGUUATT against Coq9: -0.292 (inactive).
Turning to GGAACACGAAUCAUUUAUGTT against Eif4ebp2, the z-score was 0.351 (inactive).
As for GGUUACGUGUUUGUAUCUATT against Higd1a, the z-score is -0.395 (inactive).
Turning to CGGUUAGAGCAUUAAGUUCTT against Lias, the z-score was 0.817 (inactive).
Turning to GGCGUACGUAGACAAGUACTT against Scaf11, the z-score is -2.23 (active).
For GGUGACCAAGCAGAUAACATT against Prcc, the z-score was -1.19 (inactive).
Regarding GGGAGAGUUCCAUAAAUUGTT against Narf, the z-score is -0.728 (inactive).
Turning to CCAGAAAACCAAACAACAGTT against Olfr1357, the z-score was 0.287 (inactive).
The same measure for GGUCCAGAGAAGGCAAGCUTT against Elf3: 5.87 (active); for GGACUUGAAAGAUAAAUAGTT against Crx: 0.163 (inactive); for CCUUUAAAAGUACCAACCCTT against B9d1: 0.679 (inactive).
Consider GCUAGACCCAUAAUAAAACTT against Synpo2l, for which the z-score was -0.851 (inactive).
With GGGCUACAAGAAAAAGUAUTT against Krt85, the z-score is 2.69 (active).
CGAAUAUGGUAUUCACUCATT against Skint4: the z-score is 0.157 (inactive).
In the case of GCAAUGACAGAACAUACAGTT against Cts7, the z-score was 1.67 (inactive).
GCAUUUAUAUGAGAUGCAGTT against Fam210a: the z-score is 0.108 (inactive).
As to GGUUCUGACCACCUACAUATT against Htr3a, the z-score is -1.62 (inactive).
In the case of GGAGAAAUGUUGUUGUCUUTT against Kcng3, the z-score was -0.327 (inactive).
For the sequence GGAAAAAUGGGAGUUUGAATT against Ccdc83, the z-score was -0.291 (inactive).
For the sequence GGAAAUUCAAAAAGUGUGUTT against Aplf, the z-score was -2.25 (active).
As to GGUGCUGUUUAAAACACAGTT against Aurka, the z-score is 1.25 (inactive).
Regarding GGUAGAAAACAUAAAUGGUTT against Sec16a, the z-score is 1.71 (inactive).
For the sequence GGAGGAGUUUGACUUCGACTT against Alox12, the z-score was -0.109 (inactive).
Turning to GGAACAGUCUGAAAUACACTT against Usp18, the z-score was -0.907 (inactive).
On to GGACAUAAAAGUGUCUCGATT against Cldn13, for which the z-score is 0.16 (inactive).
Take CCUCGAUUAUAGCAAUACUTT against Slc16a14: the z-score is 1.36 (inactive).
As for GGUGCAGGACCAUUUCCAUTT against Slc10a6, the z-score is 3.25 (active).
In the case of GAAAUGUCCAUCCAAAAGCTT against Sprr2k, the z-score is 0.602 (inactive).
For the sequence GGAUUAGGAAUCACAGUAGTT against Fam78a, the z-score is 0.675 (inactive).
With CCUUAUAGUCCAGUAUUUUTT against Slf2, the z-score is 2.71 (active).
Consider GGCCAAAAAGGAGGCACCATT against Rps15, for which the z-score is 0.662 (inactive).
Take GCAUUUUAAUGCGCCAGUUTT against Atp2c1: the z-score was -0.164 (inactive).
For the sequence GGGAGCUUUGGAAAUUUUATT against Zbtb3, the z-score is 0.451 (inactive).
CCUCUCCUGCUCUGACAUATT against Olfr933: the z-score is 0.541 (inactive).
The same measure for GGAAGAGGUCUUUAAUACATT against Kif4: 2.86 (active).
Take GGUGUUUGGCGAUAAUAAGTT against Zdhhc15: the z-score is -0.237 (inactive).
Turning to GGAAAGAAUAGCAGCGUGGTT against Echs1, the z-score was 1.14 (inactive).
